Most compounds without a hit are left out; they make up all but 2.3% or so of the library.
TDP43 rescue – TDP-43 toxicity inhibition in yeast | hit rate 1.8% among 410,000 | Potency, µM (top dose mostly 46.1 µM), for the others: at the highest dose growth rescue (activation), actives largely listed as activators | TDP-43 expressing yeast growth rescue, BacTiter-Glo, 24 h; note: potency is the fitted concentration of half-maximal effect; % of control where 0% means no effect; nearly all actives have a fitted effect of over 50% in size
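Growth rescue of TDP-43-toxic yeast measured as ATP luminescence (BacTiter-Glo). Cells grown to mid-log in raffinose, induced in galactose at OD600=0.02, exposed to compound 24 hr at 30 deg C.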
FUS yeast rescue – rescues growth of FUS-expressing yeast. S. cerevisiae FUS-expressing, growth rescue, OD600, 24 h. Potency, µM (series often up to 76.6 µM), hits mostly activators. hit rate 0.24% among 390,000. AID 1347120;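 note: potency is the fitted concentration of half-maximal effect; plate controls were DMSO vehicle for no effect and reference control for full effect; nearly all actives have a fitted effect of over 55% in size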
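S. cerevisiae expressing FUS from galactose induction served as the toxicity model. Growth after 24hr at 30C, read as absorbance at 600 nm, indicates suppression of toxicity; compounds dosed at several concentrations.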
Abeta yeast res – restores growth of yeast expressing A-beta42 peptide. Potency, µM (series often up to 46.1 µM), usual class: activators. hit rate 0.063% among 410,000. yeast expressing A-beta42, growth rescue, OD600, 48 h; response scale: 0% DMSO, 100% iron-clioquinol control; note: potency is the fitted concentration of half-maximal effect; nearly all actives have a fitted effect of over 55% in size
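Yeast A-beta toxicity model in growth medium with pinned compounds, 48 h at 30 C; growth read as absorbance at 600 nm. Normalized to FeCl3/clioquinol equimolar mix (positive) and DMSO (negative).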
Akt phos inh – inhibitors of Akt phosphorylation; hit rate 0.32% among 360,000; Neuro2A IGF-stimulated pAkt S473 HTRF, 20 min; active compounds read low; AID 651550; activity change, % for hits at 50 µM; in the data active = activity change below about -80%; inconclusive = mostly about -51% to -80%; note: % is set by controls: 0 for no effect and ±100 for the full control effect
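Neuro2A cells (4,500/well, DMEM with 0.5% FBS) were treated with compound at a single 50 µM final concentration, stimulated with 6 nM IGF for 20 min at 37 °C, and lysed. Phospho-Akt Ser473 was read by HTRF as 665/615 ratio ×10^4.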
aSyn yeast inh – rescues yeast growth from alpha-synuclein toxicity; Yeast expressing alpha-synuclein, growth rescue, BacTiter-Glo, 24 h; Potency, µM (top dose mostly 46.1 µM), inactives show at the highest dose growth rescue (activation), hits mostly activators; hit rate 0.14% among 370,000; note: potency is the fitted concentration of half-maximal effect; % of control where 0% means no effect; nearly all actives have a fitted effect of over 65% in size
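Screening used galactose-induced yeast with toxic alpha-synuclein levels, exposed to compound for 24 hr at 30 deg C. Cell growth, read with BacTiter-Glo luminescence, gave the measured signal.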
Starred values were filed as active, the others as inactive; [ ] = dose if it differs, or a comment. Unless noted, calls come from the whole dose curve; as a rule, active = well fitted curve in the direction sought with a large enough effect; inconclusive = small, poorly fitted or top-dose-only effect, or another doubt; inactive = no such curve, though single readings can be large; an effect the other way counts as inactive or inconclusive.

How did CS(=O)(=O)N1CCN(C2C3CC4CC(C3)CC2C4)CC1 (centres undefined) do in these assays?
TDP43 rescue: -17%; FUS yeast rescue: inactive; Abeta yeast res: inactive; Akt phos inh: inactive; aSyn yeast inh: 1%

How did CCOC(=O)c1ccc(N)cc1 do in these assays?
TDP43 rescue: inconclusive; FUS yeast rescue: inactive; Abeta yeast res: inactive; Akt phos inh: inactive; aSyn yeast inh: 5%

What do the screens show for `Cc1ccc(S(=O)(=O)N2CCC(c3nc(-c4cccs4)nc4ccccc34)CC2)cc1`?
aSyn yeast inh: -5%

What do the screens show for `CC1=C(C(=O)Nc2cccnc2)C(c2ccc(F)cc2)n2nc(-c3cccc(C)c3)nc2N1` (centres undefined)?
TDP43 rescue: inconclusive; FUS yeast rescue: inactive; Abeta yeast res: inactive

Results for CCOc1ccc(C(C)NC(=S)NCc2ccc(Cl)cc2)cc1 (centres undefined) ?
TDP43 rescue: 5%; FUS yeast rescue: inactive; Abeta yeast res: inconclusive; Akt phos inh: inactive; aSyn yeast inh: 3%

How did CCOc1ccc(C(=O)Nc2nnc(S(=O)(=O)N(CC)c3ccccc3C)s2)cc1 do in these assays?
TDP43 rescue: 15%; FUS yeast rescue: inactive; Abeta yeast res: inactive

How did Cc1cc(C)cc(C(=O)Nc2ccc(-c3nc4ncccc4o3)cc2)c1 do in these assays?
TDP43 rescue: 0%; FUS yeast rescue: inactive; Abeta yeast res: inactive

How did COc1ccc([C@H]2CC(=O)C=C(c3cccc(F)c3OC)C2)cc1 do in these assays?
TDP43 rescue: 22µM*; FUS yeast rescue: inactive; Abeta yeast res: inactive; Akt phos inh: inactive; aSyn yeast inh: 13%

What do the screens show for `Cc1ccc(Cl)cc1C1=CC(=O)C[C@H](c2ccc(F)cc2)C1`?
TDP43 rescue: inconclusive; FUS yeast rescue: inactive; Abeta yeast res: inactive; Akt phos inh: inactive; aSyn yeast inh: 3%

How did CCCS(=O)(=O)c1nnnn1-c1cccc(OC)c1 do in these assays?
TDP43 rescue: 11µM*; FUS yeast rescue: inactive; Abeta yeast res: inactive; Akt phos inh: inactive; aSyn yeast inh: -4%

How did O=c1ccc(-c2ccccc2)nn1Cc1ccc(Cl)cc1 do in these assays?
TDP43 rescue: 20µM*; FUS yeast rescue: inactive; Abeta yeast res: inactive; Akt phos inh: inactive; aSyn yeast inh: inconclusive

How did c1csc(Cn2c(-c3cccs3)nc3ccccc32)c1 do in these assays?
TDP43 rescue: 13µM*; FUS yeast rescue: inactive; Abeta yeast res: inactive; Akt phos inh: inactive; aSyn yeast inh: -16%

How did COc1ccc(NC(=O)c2cc(-c3cc(F)ccc3OC)n[nH]2)cc1OC do in these assays?
TDP43 rescue: 35µM*; FUS yeast rescue: inactive; Abeta yeast res: inactive; Akt phos inh: inactive; aSyn yeast inh: -2%

How did COc1ccccc1-c1nn(CCC(=O)Nc2ccc(C)cc2)c2nc(C)cc(C)c12 do in these assays?
TDP43 rescue: 35µM*; FUS yeast rescue: inactive; Abeta yeast res: inactive; aSyn yeast inh: inconclusive

What do the screens show for `CC12CCC(=O)C=C1CCC1C2CCC2(C)C(c3csc(N)n3)CCC12` (centres undefined)?
TDP43 rescue: 14%; FUS yeast rescue: inconclusive; Abeta yeast res: inactive; Akt phos inh: inactive; aSyn yeast inh: 18µM*

Results for Cc1cccc(CN2C(=O)c3ccccc3Sc3ccc(C(=O)NCc4ccco4)cc32)c1 ?
TDP43 rescue: 25%; FUS yeast rescue: inactive; Abeta yeast res: inactive

What do the screens show for `CN(C(=O)CSc1nc2ccccc2n1Cc1cccc(C(F)(F)F)c1)c1ccccc1`?
TDP43 rescue: 21%; FUS yeast rescue: inactive; Abeta yeast res: inactive

Results for CCOC(=O)N1CCC(NC(=O)c2ccc3c(c2)N(Cc2ccccc2)C(=O)c2ccccc2S3(=O)=O)CC1 ?
TDP43 rescue: 23%; FUS yeast rescue: inconclusive; Abeta yeast res: inactive

What do the screens show for `COc1cc(-c2nnc(SCC(=O)NC(C)C)o2)cc(OC)c1OC`?
TDP43 rescue: -18%; FUS yeast rescue: inactive; Abeta yeast res: inactive

Results for CC(Oc1ccccc1)C(=O)N1CCc2ccccc2C1 (centres undefined) ?
TDP43 rescue: 22%; FUS yeast rescue: inactive; Abeta yeast res: inactive; Akt phos inh: inactive; aSyn yeast inh: 6%

What do the screens show for `Cc1ccc(NC(=O)CN2C(=O)C3(SCC(=O)N3c3ccc(F)c(F)c3)c3ccccc32)c(C)c1` (centres undefined)?
TDP43 rescue: 13%; FUS yeast rescue: inconclusive; Abeta yeast res: inactive; aSyn yeast inh: -6%

How did COC(=O)c1c(-c2cccs2)csc1NC(=O)COc1ccc(C(C)C)cc1 do in these assays?
TDP43 rescue: -9%; FUS yeast rescue: inactive; Abeta yeast res: inactive

How did Cc1ccccc1OCC(=O)NNC(=S)NC(=O)c1ccccc1[N+](=O)[O-] do in these assays?
TDP43 rescue: 0%; FUS yeast rescue: inactive; Abeta yeast res: inactive; Akt phos inh: inactive; aSyn yeast inh: 0%

How did S=c1[nH]nc(-c2cc(-c3ccccn3)nc3ccccc23)o1 do in these assays?
TDP43 rescue: 3.2µM*; FUS yeast rescue: inactive; Abeta yeast res: inactive; Akt phos inh: inactive; aSyn yeast inh: 14%

How did CCN1CCN(c2cc3c(cc2F)c(=O)c(S(=O)(=O)c2cc(C)cc(C)c2)cn3CC)CC1 do in these assays?
TDP43 rescue: 0%; FUS yeast rescue: inactive; Abeta yeast res: inactive

Results for O=C1CCc2cc(NS(=O)(=O)c3ccc(Br)cc3)cc3c2N1CC3 ?
TDP43 rescue: 8%; FUS yeast rescue: inactive; Abeta yeast res: inactive; Akt phos inh: inactive; aSyn yeast inh: 3.2µM*

How did CC(C)(C)n1nnnc1CN1CCN(C2CCCC2)CC1 do in these assays?
TDP43 rescue: 24%; FUS yeast rescue: inactive; Abeta yeast res: inactive[9.22 µM]; Akt phos inh: -103%*; aSyn yeast inh: 2%

How did Brc1ccc(CSc2ccc3nnc(-c4cccnc4)n3n2)cc1 do in these assays?
TDP43 rescue: 16µM*; FUS yeast rescue: inactive; Abeta yeast res: inactive; Akt phos inh: inactive; aSyn yeast inh: 1%

What do the screens show for `Cc1cccc(NC(=S)NCc2ccco2)n1`?
TDP43 rescue: inconclusive; FUS yeast rescue: inactive; Abeta yeast res: 13µM*; Akt phos inh: inactive; aSyn yeast inh: 1%

How did Cc1ccc2nc(-c3ccccc3)c(Cc3cccc(Cl)c3)n2c1 do in these assays?
TDP43 rescue: 8%; FUS yeast rescue: inactive; Abeta yeast res: inactive; Akt phos inh: inactive; aSyn yeast inh: -1%

Results for Cc1cc(=O)oc2cc(O)cc(O)c12 ?
TDP43 rescue: 4%; FUS yeast rescue: inactive; Abeta yeast res: inactive; Akt phos inh: inactive; aSyn yeast inh: -1%

What do the screens show for `Cn1ncc(Cl)c1C(=O)N1CCN(c2cccc(Cl)c2)CC1`?
TDP43 rescue: 14µM*; FUS yeast rescue: inactive; Abeta yeast res: inactive; Akt phos inh: inactive; aSyn yeast inh: 18%

Results for Cc1ccc(S(=O)(=O)c2nc(-c3ccc(Cl)cc3)oc2N2CCCCCC2)cc1 ?
TDP43 rescue: 15%; FUS yeast rescue: inactive; Abeta yeast res: inactive

How did O=C(/C=C/c1ccco1)NC(=S)NNC(=O)c1ccco1 do in these assays?
TDP43 rescue: inconclusive; FUS yeast rescue: inactive; Abeta yeast res: inconclusive; Akt phos inh: inactive; aSyn yeast inh: 11µM*
